# Assay results: PubChem BioAssay (Tox21)
# Where “and” joins values, the source holds several entries; their conditions need not be identical. Equal values may be shown once. Records with an inconclusive call do not appear. A call without a number means that no potency is given here. Calls of active or inactive are those of the source. The call rests on the fitted dose curve; in most records, active means well fitted inhibition curve with a large enough effect in the repeat runs; inconclusive means weak or mixed curves; inactive means no such curve, though single readings can be large or run the other way.
# Target: Cytochrome P450 3A4 (Homo sapiens) (UniProt P08684)
# Sequence (P08684 whole entry, looked up): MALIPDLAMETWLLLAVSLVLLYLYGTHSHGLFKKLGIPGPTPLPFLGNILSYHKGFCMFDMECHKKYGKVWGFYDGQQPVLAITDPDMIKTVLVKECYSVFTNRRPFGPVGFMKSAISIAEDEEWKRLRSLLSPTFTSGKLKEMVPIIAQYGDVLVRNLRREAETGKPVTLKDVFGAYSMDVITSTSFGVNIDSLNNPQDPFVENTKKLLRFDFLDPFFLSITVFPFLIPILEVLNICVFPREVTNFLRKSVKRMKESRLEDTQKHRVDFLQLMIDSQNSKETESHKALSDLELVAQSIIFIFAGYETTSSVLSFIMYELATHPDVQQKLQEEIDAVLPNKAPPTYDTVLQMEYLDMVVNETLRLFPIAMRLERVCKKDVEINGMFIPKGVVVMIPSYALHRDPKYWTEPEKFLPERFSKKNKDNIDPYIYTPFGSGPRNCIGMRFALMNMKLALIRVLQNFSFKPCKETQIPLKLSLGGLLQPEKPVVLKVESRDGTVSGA
# Assay: Cytochrome P450 Family 3 Subfamily A Member 4 (CYP3A4) small molecule antagonists: luciferase reporter qHTS assay (AID 1671201); further: nearly all actives have a fitted effect of over 50% in size
# Settings: P450-Glo CYP3A4 enzyme, luciferin luminescence, 1 h; series mostly up to 115 µM
# Procedure, shortened: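 Inhibition of CYP3A4 is measured as loss of light: the enzyme converts a proluciferin substrate to luciferin, detected luminescently. Reaction ran 1 h at room temperature with NADPH regeneration after a 10 min compound preincubation.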
# Potency means the concentration at half of the fitted maximal effect.
row,Compound,Potency
1,CCCC[N+]1(C)CCCC1 (tested in a mixture with another compound),inactive
2,CC(C)(C)c1ccc(OP(=O)(Oc2ccccc2)Oc2ccccc2)cc1,inactive
3,Cc1cc(C2CC2)nc(Nc2ccccc2)n1,inactive
4,Cc1ccc2cc3c(ccc4ccccc43)c3c2c1CC3,8.96 µM (active)
5,O=S1OCC2C(CO1)C1(Cl)C(Cl)=C(Cl)C2(Cl)C1(Cl)Cl (configuration not stated),283 nM (active) and 633 nM (active)
6,COP(=O)(OC)Oc1ccc([N+](=O)[O-])cc1,inactive
7,CCCCCCCc1ccc(O)cc1,inactive
8,CCN(CC)CCc1c[nH]c2ccccc12,inactive
9,C#CCC1=C(C)C(OC(=O)C2C(C=C(C)C)C2(C)C)CC1=O (configuration not stated),8.88 µM (active)
10,CN1CCc2cc(Cl)c(O)cc2[C@H]2c3ccccc3CC[C@@H]21,inactive
11,CSC1=N[C@@](C)(c2ccccc2)C(=O)N1Nc1ccccc1,31.7 µM (active)
12,CCOP(=O)(Sc1ccccc1)Sc1ccccc1,inactive
13,COc1ccc2[nH]cc(CCN(C(C)C)C(C)C)c2c1,inactive
14,C[C@H]1[C@H](c2ccc(Cl)cc2)SC(=O)N1C(=O)NC1CCCCC1,7.96 µM (active)
15,CCOP(=O)(OCC)Oc1nc(Cl)c(Cl)cc1Cl,inactive
16,c1ccc(Nc2ccc(Nc3ccccc3)cc2)cc1,39.8 µM (active)
17,c1csc(-c2ccc(-c3cccs3)s2)c1,inactive
18,Clc1ccc(C(c2ccc(Cl)cc2)C(Cl)Cl)cc1,inactive
19,C=Cc1cccc(CCl)c1,inactive
20,S=C=NCCc1ccccc1,20.1 µM (active)
21,c1ccc(N=NNc2ccccc2)cc1,26 µM (active)
22,CN1CCc2cc3c(cc2C1O)OCO3 (configuration not stated),inactive
